Results from PubChem BioAssay AID624300 (Southern Research Specialized Biocontainment Screening …, 2012).
The whole screen tested about 2,400 compounds, of which about 360 (15%) were called active.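 How the source made its calls: active means viability falls under 70% at one or more tested concentrations, taken as toxicity; inactive means viability stays over 70% at every dose.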 The list is a sample of the results. Potency and affinity values are given separately.

experiment: viability loss in HeLa cells – cytotoxicity control for MgcRacGAP inhibitor project, dose response (AID 624300); conditions: CellTiter-Glo luminescence, 24 h; series mostly up to 100 µM; viability: at the top concentration;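 further: 100% = median of untreated control wells on the same plate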

Row | Compound | viability
1 | CCCCn1c(C)cc2cc(O)ccc21 | 101% (inactive)
2 | COc1ccc(N2CCN(C(=O)c3ccccc3N(C)S(=O)(=O)c3ccccc3)CC2)cc1 | 97.8% (inactive)
3 | COc1cc(CNCc2cc(OC)c(OC)c(OC)c2)cc(OC)c1 | 96.5% (inactive)
4 | COc1cc2c(cc1NCc1ccc3c(c1)OCO3)oc1ccccc12 | 81% (inactive)
5 | CCc1cc(/C(Cc2cscn2)=N\O)c(O)cc1O | 95.1% (inactive)
6 | CCN(CC)c1ccc(NC(=O)COC(=O)CCc2cc(OC)c(OC)c(OC)c2)cc1 | 104% (inactive)
7 | O=C(CN1CCN(C/C=C/c2ccccc2)CC1)Nc1ccccc1C(=O)NC1CC1 | 95.7% (inactive)
8 | CCn1c2ccccc2c2cc(NC(=O)CNC)ccc21 | 101% (inactive)
9 | COc1ccccc1CNCC(=O)NCc1ccc(C)cc1 | 99.6% (inactive)
10 | COc1cc(CNCc2ccccc2C(F)(F)F)cc(OC)c1 | 96.3% (inactive)
11 | CCn1c2ccccc2c2cc(N)ccc21 | 91.2% (inactive)
12 | COc1ccc(/C=N\NC(=O)c2ccc(=O)[nH]n2)cc1O | 106% (inactive)
13 | O=C(c1cccc(F)c1)N1CCN(C2CCCCC2)CC1 | 103% (inactive)
14 | CN(C)CCCNc1ncnc2sc(-c3ccccc3)cc12 | 91.6% (inactive)
15 | Cc1cc(C)c(OCCCCN2CCC(C)CC2)c(Br)c1 | 89.6% (inactive)
16 | O=C(CN1CCN(c2ccc(O)cc2)CC1)NC(=O)NCc1ccco1 | 98.2% (inactive)
17 | COc1cc(/C=N\NC(=O)CNC(=O)C2COc3ccccc3O2)ccc1O (centres undefined) | 109% (inactive)
18 | Oc1ccc(C2=Nn3c(nnc3-c3ccco3)SC2)cc1O | 85.5% (inactive)
19 | CCN(CC)c1ccc(NC(=O)COC(=O)CCC(=O)c2cccs2)cc1 | 106% (inactive)
20 | O=C(Cc1coc2cc(O)ccc12)NNC(=O)c1cccs1 | 108% (inactive)
21 | CN(C)c1ccc(C(=O)NC2(N3CCC3=O)CCCC2)cc1 | 94% (inactive)
22 | Cc1ccn2c(NC3CCCC3)c(-c3ccncc3)nc2c1 | 84.7% (inactive)
23 | Cc1ccc(Nc2c(-c3ccco3)nc3ccccn23)cc1 | 96.7% (inactive)
24 | O=CNc1ccc2c(c1)Cc1cccc(NC=O)c1-2 | 84.9% (inactive)
25 | O=C(CNCc1ccco1)Nc1ccc(Oc2ccccc2)cc1 | 89.1% (inactive)

Row | Compound | viability
26 | Cc1ccccc1OCCn1c(=S)[nH]c2c(N)ncnc21 | 104% (inactive)
27 | CC1CC(C)CN(CC(=O)NC(c2ccccc2)c2ccccc2)C1 (centres undefined) | 88.4% (inactive)
28 | Cc1c(-c2ccccc2)sc(N)c1C(=O)N1CCOCC1 | 103% (inactive)
29 | CCN(CC)c1ccc(NC(=O)C2=CC=CN3CCS(=O)(=O)N=C23)cc1 | 109% (inactive)
30 | CCOC(=O)C1=C(O)/C(=C\c2ccc(O)c(OCC)c2)N=C1C | 99.8% (inactive)
31 | CCOc1cc(/C=C2\N=C3CCCCCN3C2=O)ccc1O | 101% (inactive)
32 | COc1ccccc1N1CCN(CC(=O)NCC2CCCO2)CC1 (centres undefined) | 102% (inactive)
33 | O=C(CSc1nnnn1-c1ccc(F)cc1)c1ccc(O)c(O)c1 | 105% (inactive)
34 | Cc1cc(C)nc(SCC(=O)c2ccc(O)c(O)c2)n1 | 88.8% (inactive)
35 | COc1cc(/C=N/NC(=O)c2ccc(N3CCCC3=O)cc2)ccc1O | 112% (inactive)
36 | COc1cccc2cc(C(=O)Oc3ccc(NC(C)=O)cc3)c(=O)oc12 | 109% (inactive)
37 | Cc1ccc(C)c(OCC(O)CN2CCC(C)CC2)c1C (centres undefined) | 93.9% (inactive)
38 | O=S(=O)(c1ccc2ccccc2c1)N1CCN(c2ccc(O)cc2)CC1 | 109% (inactive)
39 | Cc1ccc(S(=O)(=O)N2CCN(C(=O)CN3CCN(c4ccc(O)cc4)CC3)CC2)cc1 | 107% (inactive)
40 | COc1cc(C(=O)N/N=C/c2cn(Cc3ccccc3)c3ccccc23)ccc1O | 102% (inactive)
41 | O=C1CCCC(O)=C1C=Nc1ccc(O)cc1 | 98% (inactive)
42 | COc1cc(/C=N/N=C2\CC3CCC2(C)C3(C)C)ccc1O (centres undefined) | 96.9% (inactive)
43 | CCN(CC)c1ccc(/C=N/NC(=O)c2cc3ccccc3[nH]2)cc1 | 100% (inactive)
44 | O=C(C[n+]1ccccc1)N/N=C/c1ccc(O)cc1 | 98.7% (inactive)
45 | COc1ccc(C)cc1NC(=O)C(NCC(O)c1ccccc1)c1ccccc1 (centres undefined) | 90.1% (inactive)
46 | CC(=O)N1CCN(c2ccc(NCc3ccccc3)cc2)CC1 | 100% (inactive)
47 | CCc1nc(Nc2ccc(N3CCN(C(C)=O)CC3)cc2)c2oc3ccccc3c2n1 | 102% (inactive)
48 | COc1cc(/C=C/C(=O)OCC(=O)c2ccc(OC(F)F)cc2)ccc1O | 94.6% (inactive)
49 | CCN(CC)c1ccc(NC(=O)c2ccc3c(c2)OCO3)cc1 | 102% (inactive)
50 | CCN(CC)c1ccc(NC(=O)c2ccc(S(=O)(=O)N3CCOCC3)cc2)cc1 | 95.2% (inactive)

Row | Compound | viability
51 | C/C=C(\C)CN1CCN(c2ccc(C)cc2)CC1 | 95.2% (inactive)
52 | CN1C=CC=C/C1=C(\C#N)c1nc2ccccc2[nH]1 | 102% (inactive)
53 | N#C/C(=C\c1ccc(N2CCOCC2)o1)c1nc2ccccc2[nH]1 | 94.4% (inactive)
54 | COc1cc(/C=C(\C#N)C(=O)Nc2ccc3c(c2)OCCO3)ccc1O | 110% (inactive)
55 | N#C/C(=C/c1ccc(N2CCOCC2)o1)c1nc2ccccc2[nH]1 | 98.4% (inactive)
56 | COc1cc(/C=C(\C#N)C(=O)c2c[nH]c3ccccc23)cc(OC)c1O | 98.6% (inactive)
57 | COc1ccccc1N1CCN(/N=C/c2cc(OC)c(O)c(OC)c2)CC1 | 98.3% (inactive)
58 | COc1ccc(CN2CCN(Cc3ccccc3F)CC2)cc1OC | 94% (inactive)
59 | CN(c1ccccc1)S(=O)(=O)c1cccc(C(=O)NCCc2ccc(O)c(O)c2)c1 | 93.7% (inactive)
60 | COc1cccc(OC)c1C(=O)N1CCN(Cc2ccc3c(c2)OCO3)CC1 | 96.2% (inactive)
61 | COc1cc(/C=C/C(=O)OCC(=O)N(C)Cc2ccccc2)ccc1O | 90% (inactive)
62 | Cc1ccc(C2=NN=C(NC(=O)CSc3nncn3C)SC2)cc1 | 86.7% (inactive)
63 | COc1cc(/C=N/NC(=O)CC2C(=O)NN=C2C)ccc1O (centres undefined) | 98.4% (inactive)
64 | CCN(CC)c1ccc(NC(=O)CN2C(=O)NC3(CCc4ccccc43)C2=O)cc1 (centres undefined) | 108% (inactive)
65 | Nc1ccc(C(=O)c2ccc3c(c2)OCCO3)cc1N | 105% (inactive)
66 | COc1cc(-c2nc3ccccc3s2)ccc1O | 92.2% (inactive)
67 | Cc1ccc(S(=O)(=O)Nc2nsc(N)n2)cc1 | 99.2% (inactive)
68 | Oc1ccc(Cc2ccccc2Cl)c(O)c1 | 89% (inactive)
69 | CCOc1cc(/C=N/NC(=O)C(C)Sc2ccccn2)ccc1O (centres undefined) | 114% (inactive)
70 | COc1cc(/C=N\Nc2cc(=O)n(C)c(=O)n2C)ccc1O | 93% (inactive)
71 | COc1cc(/C=C/C(=O)OCC(=O)N(CC(C)C)c2c(N)n(Cc3ccccc3)c(=O)[nH]c2=O)ccc1O | 83.7% (inactive)
72 | COc1ccc(Nc2ccccc2)c(C)c1 | 93% (inactive)
73 | O=[N+]([O-])c1cc([N+](=O)[O-])c2nonc2c1Nc1ccccc1O | 91.2% (inactive)
74 | Cc1cc(C)c(C)c(S(=O)(=O)N2CCN(c3ccc(O)cc3)CC2)c1C | 111% (inactive)
